Results reported in PubChem BioAssay (NCI).
This is part of a sample that, as a whole, favours compounds with a hit. Of some 83,000 tested, about 20% had one in any assay.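 Plates (96-well) were seeded with cells, treated with compound at one concentration, and incubated for 48 hours before percent growth was determined.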 Activity calls are given as the source filed them. The calls were made as follows: active = growth percent below 10; inactive = the rest.

Key:
Assay in all cases: NCI-60 one-dose screen, 48 h (100 = growth as untreated, 0 = no growth, -100 = all killed)
Details in all cases: 10 µM unless noted
NCI-H23 lung = system: NCI-H23 lung
NCI-H322M lung = system: NCI-H322M lung
HOP-62 NSCLC = system: HOP-62 NSCLC
NCI-H460 lung = system: NCI-H460 lung
HOP-92 NSCLC = system: HOP-92 NSCLC
NCI-H522 lung = system: NCI-H522 lung
A549/ATCC NSCLC = system: A549/ATCC NSCLC
786-0 renal = system: 786-0 renal
COLO 205 colon = system: COLO 205 colon
DU-145 prostate = system: DU-145 prostate
MALME-3M melanoma = system: MALME-3M melanoma
MDA-MB-231 breast = system: MDA-MB-231 breast
SF-268 CNS = system: SF-268 CNS
SF-295 CNS = system: SF-295 CNS
SF-539 CNS = system: SF-539 CNS
M14 melanoma = system: M14 melanoma
K-562 leukemia = system: K-562 leukemia
RXF 393 renal = system: RXF 393 renal
UACC-257 melanoma = system: UACC-257 melanoma

Measured: growth

COC(=O)c1[nH]cnc1/N=N/N(C)CCO
inactive: NCI-H23 lung 96.3% | NCI-H322M lung 108% | HOP-62 NSCLC 97.4% | NCI-H460 lung 105% | HOP-92 NSCLC 128% | NCI-H522 lung 92% | A549/ATCC NSCLC 109% | 786-0 renal 93.5% | COLO 205 colon 120% | DU-145 prostate 110% | MALME-3M melanoma 119% | MDA-MB-231 breast 118% | SF-268 CNS 93% | SF-295 CNS 112% | SF-539 CNS 95% | M14 melanoma 101%

CN[C@@H]1C[C@H]2O[C@@](C)([C@@H]1OC)n1c3ccccc3c3c4c(c5c6ccccc6n2c5c31)C(=O)N[C@H]4O
active: NCI-H23 lung -48.8% | NCI-H322M lung -25.8% | HOP-62 NSCLC -60.8% | NCI-H460 lung -63.7% | HOP-92 NSCLC -9.92% | NCI-H522 lung -37.2% | A549/ATCC NSCLC -36.8% | 786-0 renal -87.5% | COLO 205 colon -80.8% | DU-145 prostate 3.62% | K-562 leukemia -15.6% | MALME-3M melanoma -81.2% | MDA-MB-231 breast -48.5% | RXF 393 renal -94.3% | SF-268 CNS -66.5% | SF-295 CNS -75.8% | SF-539 CNS -88.4% | UACC-257 melanoma -88.4% | M14 melanoma -56.6%

CSc1nc2ncnc(SC)c2[nH]1
inactive: NCI-H23 lung 96.1% | NCI-H322M lung 101% | HOP-62 NSCLC 77.8% | NCI-H460 lung 109% | HOP-92 NSCLC 98.7% | NCI-H522 lung 76% | A549/ATCC NSCLC 62.3% | 786-0 renal 98.9% | COLO 205 colon 103% | DU-145 prostate 110% | K-562 leukemia 100% | MALME-3M melanoma 110% | MDA-MB-231 breast 107% | SF-268 CNS 102% | SF-295 CNS 102% | SF-539 CNS 103% | M14 melanoma 97.9%

Cc1cc(Nc2ncnc3ccc(NC4=NC(C)(C)CO4)cc23)ccc1Oc1ccn2ncnc2c1
inactive: NCI-H23 lung 35.6% | HOP-62 NSCLC 22.3% | NCI-H460 lung 26.9% | A549/ATCC NSCLC 20.7% | 786-0 renal 29.7% | DU-145 prostate 35.2% | K-562 leukemia 10% | SF-268 CNS 41.8% | SF-295 CNS 52.7% | SF-539 CNS 30.4%
active: NCI-H322M lung 5.34% | HOP-92 NSCLC 9.05% | NCI-H522 lung 6.43% | COLO 205 colon -60.7% | MALME-3M melanoma -8.78% | MDA-MB-231 breast -4.62% | RXF 393 renal 0.527% | UACC-257 melanoma 4.04% | M14 melanoma 8.95%

CCc1cc2c(c3ccc(C(=O)CBr)cc13)CCCC2
inactive: NCI-H23 lung 89.1% | NCI-H322M lung 77.5% | HOP-62 NSCLC 91.6% | NCI-H460 lung 109% | HOP-92 NSCLC 109% | NCI-H522 lung 88.3% | A549/ATCC NSCLC 93% | 786-0 renal 99.7% | COLO 205 colon 102% | DU-145 prostate 107% | K-562 leukemia 86.4% | MALME-3M melanoma 95.9% | MDA-MB-231 breast 99.8% | SF-268 CNS 92.2% | SF-295 CNS 105% | SF-539 CNS 98.3% | M14 melanoma 107%

O=C1NC(=O)/C(=C/c2ccc3nccc(-c4ccncc4)c3c2)S1
active: NCI-H23 lung -17.4% | NCI-H322M lung -50.8% | HOP-62 NSCLC -36.1% | NCI-H460 lung -2.65% | HOP-92 NSCLC -41.1% | NCI-H522 lung -95.6% | A549/ATCC NSCLC -51.8% | 786-0 renal -41.6% | COLO 205 colon -56.6% | DU-145 prostate 2.86% | K-562 leukemia 5.97% | MALME-3M melanoma -42.7% | MDA-MB-231 breast -13.3% | RXF 393 renal -74.2% | SF-268 CNS -11.5% | SF-295 CNS -48.2% | SF-539 CNS -61.5% | UACC-257 melanoma -33.5% | M14 melanoma -45.5%

O=[N+]([O-])c1cc(Br)cc2c1[nH]c1ccc(Br)cc12
inactive: NCI-H23 lung 58% | NCI-H322M lung 58% | HOP-62 NSCLC 39.2% | NCI-H460 lung 73.5% | HOP-92 NSCLC 44.2% | NCI-H522 lung 63.5% | A549/ATCC NSCLC 52.3% | 786-0 renal 44.3% | COLO 205 colon 52.1% | DU-145 prostate 77.1% | K-562 leukemia 55.5% | MALME-3M melanoma 66.3% | MDA-MB-231 breast 58.4% | RXF 393 renal 43.6% | SF-268 CNS 73.4% | SF-295 CNS 49.9% | SF-539 CNS 84.6% | UACC-257 melanoma 88.7% | M14 melanoma 70.5%

CC(=Nc1ccccc1)C1=C(O)C(Cc2ccccc2)NC1=O (stereo unspecified)
inactive: NCI-H322M lung 45.7% | HOP-62 NSCLC 16.7% | MALME-3M melanoma 58.6% | SF-268 CNS 14.1%
active: NCI-H23 lung -1.27% | NCI-H460 lung 3.86% | HOP-92 NSCLC -9.07% | NCI-H522 lung -15.4% | A549/ATCC NSCLC -28.9% | 786-0 renal 8.26% | COLO 205 colon -71.8% | DU-145 prostate -31.5% | MDA-MB-231 breast -1.28% | SF-295 CNS -19.1% | SF-539 CNS -33.8% | M14 melanoma -16.6%

C=CCN1C(=O)c2cccc3c(-c4ccc5c(c4)ncn5C4CCCCC4)ccc(c23)C1=O
inactive: NCI-H23 lung 50.5% | NCI-H322M lung 93.9% | HOP-62 NSCLC 67.1% | NCI-H460 lung 58.2% | HOP-92 NSCLC 32.4% | NCI-H522 lung 52% | A549/ATCC NSCLC 58.3% | 786-0 renal 58.8% | COLO 205 colon 47% | DU-145 prostate 72.5% | K-562 leukemia 26.2% | MALME-3M melanoma 56% | MDA-MB-231 breast 57.1% | RXF 393 renal 110% | SF-268 CNS 72.4% | SF-295 CNS 44.5% | SF-539 CNS 71.4% | UACC-257 melanoma 44.6% | M14 melanoma 50%
